AMA1-RON2 inh = AMA1-RON2 (P. falciparum) interaction inhibition; AlphaScreen AMA1-biotinylated RON2 peptide binding; Potency, µM (series often up to 58.2 µM), actives largely listed as inhibitors; 0.2% of 360,000 active; AID 720542; active = well fitted curve in the direction sought with a large enough effect; inconclusive = small, poorly fitted or top-dose-only effect, or another doubt; inactive = no such curve, though single readings can be large; an effect the other way counts as inactive or inconclusive; note: nearly all actives have a fitted effect of over 45% in size
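AMA1 (3D7) with his tag at 25 nM final met compounds first, then biotinylated RON2 peptide at 25 nM; detection used donor plus acceptor beads, 10 µg/mL apiece, read by AlphaScreen after 30 min at room temperature.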
SARS PLpro yeast = blocks SARS-CoV papain-like protease in a yeast assay; S. cerevisiae expressing SARS-CoV PLpro, growth rescue; Potency, µM (titrated, usually from 32.9 µM), most hits filed as activators; 0.19% of 330,000 active; AID 485353; note: nearly all actives have a fitted effect of over 55% in size
AmpC detergent = inhibitors of E. coli AmpC beta-lactamase with detergent; Potency, µM (series often up to 114 µM), usual class: inhibitors; AmpC hydrolysis of nitrocefin, absorbance 480 nm, 0.01% Triton; 0.041% of 370,000 active; active = well fitted curve in the direction sought with a large enough effect; inconclusive = small, poorly fitted or top-dose-only effect, or another doubt; inactive = no such curve, though single readings can be large; an effect the other way counts as inactive or inconclusive; note: nearly all actives have a fitted effect of over 25% in size
Target sequence (P00811 whole entry, looked up): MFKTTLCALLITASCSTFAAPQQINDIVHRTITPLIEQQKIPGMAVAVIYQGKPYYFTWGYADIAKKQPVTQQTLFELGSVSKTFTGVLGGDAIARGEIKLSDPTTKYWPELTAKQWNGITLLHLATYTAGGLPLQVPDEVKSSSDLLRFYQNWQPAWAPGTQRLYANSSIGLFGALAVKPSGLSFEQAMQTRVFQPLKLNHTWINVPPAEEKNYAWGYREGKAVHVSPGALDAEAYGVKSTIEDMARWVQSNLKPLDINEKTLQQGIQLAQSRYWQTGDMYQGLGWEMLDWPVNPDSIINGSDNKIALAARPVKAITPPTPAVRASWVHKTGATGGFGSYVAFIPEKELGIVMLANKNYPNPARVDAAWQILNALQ
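AmpC (5.3 nM in the dispensed reagent) in 20 mM phosphate pH 7.0 with 0.01% (detergent screen) or 0.0001% Triton X-100 was preincubated with compounds for 15 min at room temperature. Nitrocefin was then added from an 800 uM solution, and hydrolysis was followed at 480 nm.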
AmpC no deterg = inhibitors of E. coli AmpC beta-lactamase without detergent; P00811; AmpC nitrocefin hydrolysis, absorbance 480 nm, 0.0001% Triton; Potency, µM (titrated, usually from 57.1 µM), usual class: inhibitors; 0.52% of 330,000 active; AID 485341; active = well fitted curve in the direction sought with a large enough effect; inconclusive = small, poorly fitted or top-dose-only effect, or another doubt; inactive = no such curve, though single readings can be large; an effect the other way counts as inactive or inconclusive; note: nearly all actives have a fitted effect of over 20% in size
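AmpC (5.3 nM in the dispensed reagent) in 20 mM phosphate pH 7.0 with 0.01% (detergent screen) or 0.0001% Triton X-100 was preincubated with compounds for 15 min at room temperature. Nitrocefin was then added from an 800 uM solution, and hydrolysis was followed at 480 nm.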
NS1 function inh = blocks influenza NS1 protein function. Potency, µM (titrated, usually from 46.1 µM). 0.4% of 270,000 active; note: actives are rising curves; nearly all actives have a fitted effect of over 50% in size
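S. cerevisiae expressing influenza A NS1, grown in glucose, washed, then diluted 1:100 into pH 6.0 -URA galactose medium with 23 nl compound. Growth recovery read as OD600; NS1-free strain serves as control.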
Flu NS1 inh = influenza NS1 function inhibition validation. 1,400 tested, under 10 active. shares compounds with NS1 function inh. influenza NS1 function cell assay, 15-point titration. AID 492980. activity change, negative = inhibition, % at 32.9 µM
Flu PR8 replic = influenza virus titer reduction, NS1 project. virus titer (log TCID50), log10 TCID50 at 5 µM. shares compounds with NS1 function inh. MDCK infected influenza A/PR/8/34, virus titer TCID50; hits give low values. 30% of 95 active; call rule not given here
Hits are given with their value; [ ] = remark or other dose. Shown are actives, neighbours in structure and some others; about 0.99% of the full set was active somewhere. Unless noted, calls come from the whole dose curve.

For COc1cccc(-c2cc(C(=O)Nc3nc4ccccc4s3)c3ccccc3n2)c1 the results were AMA1-RON2 inh inactive, SARS PLpro yeast inactive, AmpC detergent inconclusive, AmpC no deterg inactive and NS1 function inh inactive.
`O=C(COCc1cc(-c2ccc3c(c2)OCO3)on1)NCc1ccccc1Cl` gave AmpC detergent inactive.
`CCc1ccc(/C=C2\CN(CC)Cc3c2nc2ccccc2c3C(=O)O)cc1` gave AMA1-RON2 inh inactive, SARS PLpro yeast inactive, AmpC detergent inactive, AmpC no deterg inactive, NS1 function inh 3.5µM and Flu NS1 inh inactive.
`CCOC(=O)N/N=C/c1ccc(N(CC)CC)cc1O` gave AMA1-RON2 inh inactive[2.32 µM], SARS PLpro yeast inactive, AmpC detergent inactive, AmpC no deterg inactive and NS1 function inh inactive.
For CCOc1ccccc1NC(=O)CSC1=Nc2ccccc2C2=NC(CC(=O)NC3CCCCC3)C(=O)N12 (stereo not given) the results were AmpC detergent inactive.
`O=C(CSc1nnc(-c2ccccc2)n1C1CCCCC1)Nc1ccc(S(=O)(=O)Nc2ccccn2)cc1` gave AMA1-RON2 inh inactive, SARS PLpro yeast inactive, AmpC detergent inactive, AmpC no deterg inactive, NS1 function inh inconclusive and Flu NS1 inh inactive.
For Cc1cnc(NC(=O)CN(C)S(=O)(=O)c2ccc(Cl)cc2)s1 the results were AMA1-RON2 inh inactive, SARS PLpro yeast inactive, AmpC detergent inactive, AmpC no deterg inactive, NS1 function inh 7.9µM and Flu NS1 inh inactive.
For O=C(CSc1nc(-c2ccccc2)c(-c2ccccc2)[nH]1)N1CCN(S(=O)(=O)c2ccccc2)CC1 the results were AMA1-RON2 inh inactive, SARS PLpro yeast inactive, AmpC detergent inactive, AmpC no deterg inactive, NS1 function inh 3.5µM and Flu NS1 inh inactive.
`COc1ccc(S(=O)(=O)NCCc2ccco2)cc1OC` gave AMA1-RON2 inh inactive, SARS PLpro yeast inactive, AmpC detergent inconclusive, AmpC no deterg inactive, NS1 function inh 3.2µM and Flu NS1 inh inactive.
COc1ccc2c(c1)C(c1ccccc1)=NNC(c1ccco1)=N2 was read as AMA1-RON2 inh inactive, SARS PLpro yeast inactive, AmpC detergent inactive, AmpC no deterg inactive, NS1 function inh inconclusive and Flu NS1 inh inactive.
Screening COc1ccc(NS(=O)(=O)c2ccc(OCC(=O)N3CCCC3)cc2)cc1 returned AMA1-RON2 inh inactive, SARS PLpro yeast inactive, AmpC detergent inactive, AmpC no deterg inactive, NS1 function inh inconclusive and Flu NS1 inh inactive.
O=C1CCC(C(=O)N2CCC(O)CC2)CN1CCc1ccc(Cl)cc1 (stereo not given) was read as AMA1-RON2 inh inactive, SARS PLpro yeast inactive, AmpC detergent inactive, AmpC no deterg inactive and NS1 function inh inactive.
Screening Cc1ccc(-c2nc(CS(=O)(=O)CC(=O)N3CCN(c4ccccc4)CC3)c(C)o2)cc1 returned AmpC detergent inactive.
`COc1cccc(C(=O)n2nc(-c3cccnc3)nc2NCc2ccc(F)cc2)c1` gave AmpC detergent inactive.
Screening COc1ccccc1N1CCN(C2CCCN(C(=O)c3cc(C4CC4)on3)C2)CC1 (stereo not given) returned AMA1-RON2 inh inactive, SARS PLpro yeast inactive, AmpC detergent inconclusive, AmpC no deterg inactive and NS1 function inh inactive.
C1=C(CCNC2=NCCCCC2)CCCC1 was read as AMA1-RON2 inh inactive, SARS PLpro yeast inactive, AmpC detergent inactive, AmpC no deterg inactive, NS1 function inh 20µM and Flu NS1 inh inactive.
COC(=O)c1cc(NC(=O)C2(S(=O)(=O)c3ccc(Cl)cc3)CC2)cc(C(=O)OC)c1 was read as AMA1-RON2 inh inactive, SARS PLpro yeast inactive, AmpC detergent inactive, AmpC no deterg inactive, NS1 function inh 11µM and Flu NS1 inh inactive.
For COc1ccc(-c2cc(C(=O)OCC(=O)c3ccc(C)c([N+](=O)[O-])c3)c3ccccc3n2)cc1 the results were AMA1-RON2 inh inactive, SARS PLpro yeast inactive, AmpC detergent inactive, AmpC no deterg inactive, NS1 function inh inconclusive and Flu NS1 inh inactive.
Screening Cn1c(=O)c2sccc2n2c(CCCC(=O)NCc3ccccc3)nnc12 returned AmpC detergent inactive.
Screening CC1=C(C(N)=O)C(c2cccc(C)c2)n2nc(-c3ccc(Cl)cc3)nc2N1 (stereo not given) returned AmpC detergent inactive.
Screening COc1cc2ncnc(NCc3ccc(C)cc3)c2cc1OC returned AMA1-RON2 inh inactive, SARS PLpro yeast inactive, AmpC detergent inactive, AmpC no deterg inactive and NS1 function inh inactive.
For COCCCNC(=O)CSc1nc2c(sc3ccccc32)c(=O)n1CCc1ccc(OC)c(OC)c1 the results were AmpC detergent inactive.
CCCCCCn1c(COc2ccccc2F)nnc1SCC(=O)c1c(N)n(C)c(=O)n(C)c1=O was read as SARS PLpro yeast inactive, AmpC detergent inactive, AmpC no deterg inactive, NS1 function inh inconclusive and Flu NS1 inh inactive.
Screening CCc1ccc2oc(-c3cc(N)cc(C)c3O)nc2c1 returned AMA1-RON2 inh inactive, SARS PLpro yeast inactive, AmpC detergent inconclusive, AmpC no deterg inactive, NS1 function inh 14µM and Flu NS1 inh inactive.
For Nc1ccccc1Nc1cc(-c2ccccc2)nn1-c1ccccc1 the results were AMA1-RON2 inh inconclusive, SARS PLpro yeast inactive, AmpC detergent inactive, AmpC no deterg inactive and NS1 function inh inactive.
Cc1cccc(C)c1NC(=O)C(=O)NCC(c1cccnc1)N1CCc2ccccc21 (stereo not given) was read as AmpC detergent inactive.
COc1ccccc1N1CCN(C2CCCN(C(=O)c3cscn3)C2)CC1 (stereo not given) was read as AMA1-RON2 inh inactive, SARS PLpro yeast inactive, AmpC detergent inactive, AmpC no deterg inactive, NS1 function inh inconclusive and Flu NS1 inh inactive.
Screening Cc1ccc(-c2csc(N3CCC(NS(=O)(=O)c4ccc5c(c4)OCCO5)CC3)n2)cc1 returned AMA1-RON2 inh inactive, SARS PLpro yeast inactive, AmpC detergent inactive, AmpC no deterg inactive, NS1 function inh inconclusive, Flu NS1 inh inactive and Flu PR8 replic inactive.
`COc1ccc(CCNC(=O)Cc2c(C)c3c(cc(C)c4c(C)c(C)oc43)oc2=O)cc1` gave AmpC detergent inactive.
For CCCn1c(C)nc2c(c1=O)c1nc3ccccc3nc1n2CCC1=CCCCC1 the results were AMA1-RON2 inh inactive, SARS PLpro yeast inactive, AmpC detergent inactive, AmpC no deterg inactive, NS1 function inh 2µM and Flu NS1 inh inconclusive.
COc1ccc(NC(=O)c2[nH]nc3c2CSc2ccccc2-3)c(OC)c1 was read as AmpC detergent inactive.
